The whole screen tested about 290,000 compounds, of which about 800 (0.28%) were called active.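 The calls were made as follows: active = fall in fluorescence gain of 50% or more versus controls, with final raw signal at or below 3038400; inconclusive = same 50% fall but final raw signal above 3038400; inactive = fall in fluorescence gain under 50%.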 Shown is part of a subset that was picked to be rich in actives.

Sequence of CAAX prenyl protease 2 (Saccharomyces cerevisiae (strain ATCC 204508 / S288c)) (Q03530 whole entry, looked up): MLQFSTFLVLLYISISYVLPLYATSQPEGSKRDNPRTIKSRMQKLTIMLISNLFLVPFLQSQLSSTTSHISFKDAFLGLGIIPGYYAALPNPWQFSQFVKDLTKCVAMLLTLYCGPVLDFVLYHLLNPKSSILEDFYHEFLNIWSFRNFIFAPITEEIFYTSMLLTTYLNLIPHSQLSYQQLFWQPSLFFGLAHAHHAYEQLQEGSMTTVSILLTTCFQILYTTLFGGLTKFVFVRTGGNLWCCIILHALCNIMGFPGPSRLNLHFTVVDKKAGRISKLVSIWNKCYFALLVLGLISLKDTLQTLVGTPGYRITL

This experiment concerns the target CAAX prenyl protease 2 (Saccharomyces cerevisiae (strain ATCC 204508 / S288c)) (UniProt Q03530). Description: yeast Rce1p protease inhibitors, primary screen, biochemical, fluorescence, cell-free homogeneous (AID 2563). To be noted: yeast membranes, quenched prenylated peptide cleavage fluorescence.
For `COC(=O)N/N=C/c1c[n+]([O-])c2ccccc2[n+]1[O-]`, the molecule was called inactive.

`NS(=O)(=O)c1cc(C(=O)OCC(=O)NNC(=O)c2ccccc2)ccc1Cl`: the result was inactive.

Turning to `CCN(CC(=O)Nc1ccccc1C(F)(F)F)C(=O)CSCc1c(C)noc1C`, the molecule was called inactive.

In the case of `COc1ccc2nc(N3CCN(C(=O)c4ccc([N+](=O)[O-])o4)CC3)sc2c1`, the result was inactive.

Regarding `CC(=O)c1ccc(S(=O)(=O)Nc2ccc(-c3ccc4nncn4n3)cc2)cc1`, the call was inactive.

With `COC(=O)C1CCN(C(=O)NC2CC(=O)N(c3ccc4c(c3)OCCO4)C2)CC1` (stereo not given), the outcome was inactive.

As for `Cc1cc(Br)ccc1NC(=O)c1sc2ncn(CC(=O)N3CCN(c4ccccn4)CC3)c(=O)c2c1C`, the molecule was called inactive.

On to `O=C(CN1CCN(c2ccccn2)CC1)Nc1ccc(Br)cc1`, for which the outcome was inactive.

Take `Cc1cc(Br)ccc1NC(=O)c1cnc(N2CCN(c3ccccn3)CC2)c2ccccc12`: the outcome was active.

With `O=C(Nc1ccc(N2CCCCC2)cc1)c1cc(S(=O)(=O)N2CCOCC2)ccc1F`, the call was inactive.

As to `CN1c2ccc(C=O)c3c(C=O)ccc(c23)N(C)C1(C)C`, the result was active.

For `CCOc1ccc(S(=O)(=O)NCCC(=O)NCC(C)(C)N2CCOCC2)cc1`, the call was inactive.

Turning to `CC(=O)Nc1ccc(NC(=O)CSc2nnnn2C2CCCCC2)cc1`, the molecule was called inactive.

With `COc1ccc(Cl)cc1NS(=O)(=O)c1cccc(C(=O)NC2CCC(O)CC2)c1` (stereo not given), the result was inactive.

With `Cc1ccc(NC(=O)C2CC(=O)N(c3ccc4c(c3)OCCO4)C2)cc1S(=O)(=O)N1CCCCCC1` (stereo not given), the molecule was classed as inactive.

With `O=C(CCNC(=O)c1ccc(Br)cc1)NCCCc1ccccc1`, the call was inactive.

In the case of `CN(CC(=O)NNC(=O)CNC(=O)c1ccccc1Cl)S(=O)(=O)c1ccc(Cl)cc1`, the molecule was classed as inactive.

In the case of `COCc1c(C(=O)N/N=C/C2CC=CCC2)nnn1-c1nonc1N` (stereo not given), the molecule was called active.

With `COCc1c(C(=O)N/N=C\c2cccnc2)nnn1-c1nonc1N`, the molecule was classed as inactive.

With `Cc1ccc(SCc2c(C(=O)N/N=C/C3CC=CCC3)nnn2-c2nonc2N)cc1` (stereo not given), the result was inactive.

`CCCn1c(C2CCCN2c2nc(-c3ccc(C)cc3)cs2)nc2cc(Cl)c(N3CCCCC3)cc21` (stereo not given): the molecule was classed as inactive.

Take `Cc1ccc(-c2csc(NCCc3nc4cc(Cl)c(Cl)cc4n3CCOCCO)n2)cc1`: the molecule was called inactive.

Turning to `Cc1ccc(-c2csc(N3CCN(c4cc5c(cc4Cl)nc(-c4ccncc4)n5CCOCCO)CC3)n2)cc1`, the molecule was called active.

Take `COc1ccc(Cl)cc1NC(=O)CN(C)C(=O)c1cc(-c2cccs2)nn1-c1ccccc1`: the molecule was classed as inactive.

`COc1cc2ccccc2cc1C(=O)Nc1ccncc1`: the outcome was inactive.

Consider `CCc1nnc(NS(=O)(=O)c2ccc(NC(=O)c3cccc(OC(F)(F)C(F)F)c3)cc2)s1`, for which the result was inactive.

`CC1(C)O[C@H]2CC(=O)OCC23[C@H]2CC[C@@]4(C)[C@H](c5ccoc5)OC(=O)[C@H]5O[C@]54[C@]2(C)C(=O)C[C@@H]13` (stereo not given in full): the molecule was classed as inactive.

As to `CCCNC(=O)c1ccc(N2CCC3(CC2)CC(c2cccc(Br)c2)=NO3)c(NC(=O)c2ccco2)c1`, the call was inactive.

For the molecule `Cc1cccc(N=C2SC(C)CN2C(=O)CN2C(=O)NC3(CCCC3)C2=O)c1` (stereo not given), the outcome was inactive.

Consider `CC(=O)NCC(O)c1ccc([N+](=O)[O-])cc1` (stereo not given), for which the molecule was classed as inactive.

As to `O=C(NCC(O)c1ccc([N+](=O)[O-])cc1)C1CCCCC1` (stereo not given), the call was inactive.

As for `O=C(CC(c1ccccc1)c1ccccc1)NCC(O)c1ccc([N+](=O)[O-])cc1` (stereo not given), the molecule was classed as active.

For the molecule `Cc1ccc(OCC(=O)Oc2ccccc2[N+](=O)[O-])cc1`, the outcome was inactive.

As for `Cc1cc(C)c(C)c(S(=O)(=O)N2CCN(C(=O)c3ccc4c(=O)n5c(nc4c3)CCC5)CC2)c1C`, the result was inactive.

Regarding `COc1ccc(CCNC(=S)N2CCN(S(=O)(=O)c3ccc(F)cc3)CC2)cc1`, the outcome was inactive.

`CC(=O)C12CC(C)=C(C)CC1CC1C3CCC4=CC(=O)CCC4(C)C3CCC12C` (stereo not given): the outcome was inactive.

As to `CSc1nsc(NC(=O)Nc2ccccc2)n1`, the outcome was inactive.

As to `CCN(Cc1ccccc1)C(=O)Cc1ccc(OC)c(S(=O)(=O)N2CCOCC2)c1`, the call was inactive.

Regarding `O=C(COc1coc(CN2CCN(c3ccccc3)CC2)cc1=O)Nc1ccccc1F`, the molecule was called inactive.

Regarding `COCCCN(C(=O)CSCc1ccc(C)cc1)c1c(N)n(Cc2ccccc2)c(=O)[nH]c1=O`, the call was inactive.

In the case of `COc1ccc(N2CCN(S(=O)(=O)c3cc4c5c(c3)C(C)C(=O)N5CCC4)CC2)cc1` (stereo not given), the outcome was inactive.

Consider `O=C(Nc1ncccc1O)c1ccc(S(=O)(=O)N2CCCCCC2)cc1`, for which the outcome was inactive.

On to `COc1cc(C2C(C(=O)c3cccs3)=C(O)C(=O)N2CCN2CCOCC2)ccc1OCCC(C)C` (stereo not given), for which the molecule was classed as inactive.

`Cc1ccc2nc(SCC(=O)N3CC(C)OC(C)C3)nc(=O)n2c1` (stereo not given): the call was inactive.

On to `Cc1cccc(C)c1NC(=O)CNC(=O)c1c(C)nn(-c2ccccc2)c1C`, for which the molecule was called inactive.

Consider `CCc1noc(C)c1C(=O)N1CCCSC1=Nc1ccccc1OC`, for which the outcome was inactive.

As to `CCCCn1c(N)c(N(CC(C)C)C(=O)C2CSC3(C)CCC(=O)N23)c(=O)[nH]c1=O` (stereo not given), the molecule was called inactive.

`COc1ccc(CNC(=O)COC(=O)CCS(=O)(=O)c2ccc(C)cc2)cc1OC`: the molecule was called inactive.

As for `Cc1c(NC(=O)C(C)Oc2cccc(Cl)c2)c(=O)n(-c2ccccc2)n1C` (stereo not given), the call was inactive.

Turning to `O=C(NC1CCCCC1)c1ccc(-c2ccc(Cl)cc2)o1`, the result was inactive.

Take `CCOc1ccc(C(C)=O)cc1COC(=O)CNC(=O)c1cccs1`: the result was inactive.

On to `O=C(COc1coc(CN2CCN(c3ccccc3F)CC2)cc1=O)N1CCc2ccccc21`, for which the molecule was classed as inactive.

Take `O=c1[nH]c(/C=C/c2cccc(Br)c2)nc2ccccc12`: the result was inactive.

On to `COc1ccc(NC(=O)CN(C)C(=O)c2ccc(COc3ccccc3)o2)cc1`, for which the outcome was inactive.

For `Cc1ccc(S(=O)(=O)N2CCOCC2)cc1C(=O)Nc1ccccc1N1CCCC1`, the molecule was called inactive.

Turning to `COc1ccc([C@@H]2[C@@H]3C(=O)N(C(C)(C)C)C(=O)[C@@H]3[C@]3(Cc4ccccc4)C(=O)N(c4cccc(Br)c4)C(=O)N23)cc1`, the call was inactive.

Take `Cc1noc(C)c1C(=O)NCCc1ccc(S(N)(=O)=O)cc1`: the outcome was inactive.

In the case of `CCCNC(=O)c1c(N)n(-c2ccc(S(N)(=O)=O)cc2)c2nc3ccccc3nc12`, the outcome was active.

As for `CCOC(=O)c1c(C)c(C(=O)NCCc2ccc(S(N)(=O)=O)cc2)c(C)n1CC`, the result was inactive.

For `CN(C)C(CNC(=O)c1cccc(S(=O)(=O)Nc2ccc(Br)cc2)c1)c1ccco1` (stereo not given), the molecule was classed as inactive.

As to `COc1ccc(N2CC(C(=O)NCCN3C(=O)S/C(=C\c4cccnc4)C3=O)CC2=O)c(OC)c1` (stereo not given), the outcome was inactive.

`CC1(C)C/C(=N/Nc2ccc([N+](=O)[O-])cc2[N+](=O)[O-])C(C)(C)O1`: the outcome was inactive.

For the molecule `COc1ccc(C(CNC(=O)c2ccc(NS(=O)(=O)c3ccc(F)c(C)c3)cc2)N(C)C)cc1` (stereo not given), the call was inactive.

On to `CCOC(=O)c1cnc2nc(SCc3ccccc3Cl)[nH]n2c1=O`, for which the molecule was called inactive.

As for `CCOC(=O)c1cc(C(C)C)sc1NC(=O)COC(=O)c1nccnc1N`, the outcome was inactive.

Regarding `Cc1nc2ccccc2c(=O)n1-c1ccc(NS(=O)(=O)c2ccc(F)cc2F)cc1`, the molecule was called inactive.

Regarding `O=C(CNC(=O)c1ccccc1Br)NCCSc1ccc(Br)cc1`, the molecule was classed as inactive.

Take `COc1ccc(-c2oc3ncnc(NCCCO)c3c2-c2ccc(OC)cc2)cc1`: the molecule was called inactive.

With `COc1ccc(-c2oc3ncn(Cc4ccco4)c(=N)c3c2-c2ccc(OC)cc2)cc1`, the molecule was called active.

Regarding `N=c1c2c(-c3ccccc3)c(-c3ccccc3)oc2ncn1Cc1ccco1`, the result was inactive.

Regarding `CCCCn1c(N)c(N(CCOC)C(=O)COc2c(C)cccc2C)c(=O)[nH]c1=O`, the outcome was inactive.

As to `CCCCOCCCNC(=O)c1ccccc1OCC`, the result was inactive.

For the molecule `CCCOc1ccccc1C(=O)NCCCC(=O)O`, the molecule was classed as active.

In the case of `COc1ccc(CCNC(=O)c2ccccc2OCc2ccccc2)cc1`, the outcome was inactive.

Consider `O=C(Nc1ccc2nc3n(c(=O)c2c1)CCCC3)c1ccc(Cl)nc1`, for which the outcome was inactive.

In the case of `O=C(Nc1ccc(S(=O)(=O)N2CCCCC2)cc1)C1CCN(C(=O)c2ccc(F)cc2)CC1`, the molecule was called inactive.

In the case of `CC1(C)CC(N(Cc2ccccc2)C(=O)Cc2ccccc2)CCO1` (stereo not given), the call was inactive.

Consider `O=C(O)CCC(=O)N(Cc1cccs1)Cc1cccs1`, for which the result was inactive.

For the molecule `CC(=O)N(Cc1cccs1)C1CCOC(C)(C)C1` (stereo not given), the result was active.

In the case of `COc1ccccc1CNC(=O)CSc1nc(=O)n(Cc2ccncc2)c2c1CCC2`, the outcome was inactive.

With `Cc1ccccc1C(=O)NCC(c1ccco1)N1CCc2ccccc21` (stereo not given), the outcome was inactive.

As to `O=C(NCCS(=O)(=O)N1CCN(c2ccc(F)cc2)CC1)c1ccc2c(c1)OCO2`, the molecule was classed as inactive.

Turning to `N#CCCN(C(=O)COC(=O)c1ccc(S(=O)(=O)N2CCCCCC2)cc1)c1ccccc1`, the molecule was called inactive.

With `Cc1ccccc1OCC(=O)Nc1ccc2c(c1)ncn2C`, the result was inactive.

On to `COc1cc(NC(=O)CSC(=S)N2CCCC2)c(OC)cc1Cl`, for which the call was inactive.

In the case of `O=C(O)c1ccc(/C=N/NC(=O)c2ccc(Br)cc2)cc1`, the call was inactive.

As to `CN(C)c1ccc(/C=N/NC(=O)c2ccc(Cn3cc(Br)cn3)o2)cc1`, the molecule was classed as inactive.

Consider `CN(C)c1ccc(/C=N/NC(=O)C(O)c2ccc(Br)cc2)cc1` (stereo not given), for which the result was active.

In the case of `COc1ccc(S(=O)(=O)N2CCCCC2)cc1NC(=O)c1cc([N+](=O)[O-])ccc1N1CCOCC1`, the molecule was classed as inactive.

Turning to `CC1(c2ccc(Cl)cc2Cl)NC(=O)N(CC(=O)Nc2cccnc2Cl)C1=O` (stereo not given), the molecule was classed as inactive.

As to `COc1ccc(C(CNC(=O)c2cccc(S(=O)(=O)Nc3ccccc3Cl)c2)N2CCOCC2)cc1` (stereo not given), the result was inactive.

For `O=C(CCC1CCCCC1)Nc1cc(C(F)(F)F)ccc1N1CCOCC1`, the molecule was classed as inactive.

`O=C(CN1CCOCC1)Nc1cccc([N+](=O)[O-])c1`: the molecule was classed as inactive.

As to `Cc1ccc(S(=O)(=O)CC(=O)Nc2sc(C)c(C)c2C(N)=O)cc1`, the molecule was classed as inactive.

Consider `CCCCOC(=O)Cn1c(=N)n(CCN(CC)CC)c2ccccc21`, for which the molecule was called inactive.

Take `Cc1ccc(OCc2nc3ccccc3n2C)cc1`: the molecule was classed as inactive.

As for `CCCCCCCCCCOC(=O)Cn1c(COc2cccc(OC)c2)[n+](C)c2ccccc21`, the call was active.

For `CCn1c(=N)n(CC(=O)c2cccc(OC)c2)c2ccccc21`, the outcome was inactive.

With `CCCCCCCCCCOC(=O)Cn1c(COc2ccc(C)cc2)[n+](C)c2ccccc21`, the molecule was classed as active.

Take `COc1cccc(OCC(=O)Nc2ccccc2C(N)=O)c1`: the call was inactive.

The record behind these values is PubChem BioAssay AID2563 (Broad Institute, 2010).
